Laboratory results from the supplement of paper PMC13380429.

System: Vero E6 infected with SARS-CoV-2
Assay: inhibition of SARS-CoV-2 cytopathic effect; higher = more antiviral protection, active = above 15
Settings: 48 h

Measured: inhibition of SARS-CoV-2 cytopathic effect

O=C(Nc1ccccc1)c1ccccc1O [salicylanilide]
inactive: 1 nM -4.46% | 8.33 nM -2.22% | 100 nM -1.24% | 833.33 nM 1.14% | 10000 nM 0.54%

N#Cc1c(N(CC(=O)O)CC(=O)O)sc(C(=O)O)c1CC(=O)O [Strontium Ranelate]
inactive: 1 nM 1.28% | 8.33 nM 2.01% | 100 nM 0.58% | 833.33 nM 5.99% | 10000 nM 1.75%

CCOC(=O)[C@@H](C)Oc1cccc2c(=O)n(CC(=O)Nc3ccc4c(c3)OCCO4)ccc12
inactive: 1 nM -1.29% | 8.33 nM 1.77% | 100 nM 0.7% | 833.33 nM -5.6% | 10000 nM -5.98%

CC(C)(O)CC[C@@H](O)[C@](C)(O)[C@H]1CC[C@@]2(O)C3=CC(=O)[C@@H]4C[C@@H](O)[C@@H](O)C[C@]4(C)[C@H]3CC[C@]12C [20-hydroxyecdysone]
inactive: 1 nM -3.9% | 8.33 nM -2.28% | 100 nM -3.43% | 833.33 nM 0.03% | 10000 nM 1.01%

Nc1nc(NCCc2ccc(O)cc2)nc2nc(-c3ccco3)nn12
inactive: 1 nM 0.11% | 8.33 nM -0.03% | 100 nM -0.54% | 833.33 nM -1.25% | 10000 nM -5.15%

O=C(c1ccc2nccnc2c1)N1CCCCC1 [ampalex]
inactive: 1 nM -0.24% | 8.33 nM 0.88% | 100 nM 0.65% | 833.33 nM 0.17% | 10000 nM 0.77%

O=C1C(=O)N(Cc2ccc(Cl)c(Cl)c2)c2ccccc21 [apoptosis-activator-II]
inactive: 1 nM 1.74% | 8.33 nM -0.59% | 100 nM -1.07% | 833.33 nM -3.55% | 10000 nM -3.11%
